# Screening data deposited in PubChem by National Center for Advancing Translational Sciences (NCATS).
# An excerpt weighted towards active compounds, which were near 20% of everything screened.
# Pf growth 96h: P. falciparum growth inhibition at 96 hour, primary screen for plastid delayed-death inhibitors; P. falciparum luciferase reporter growth, 96 h; Potency, µM (highest dose often 28.7 µM), inactives show top-dose activity change, negative = inhibition, actives largely listed as inhibitors; actives 6.9% (n = 320,000); AID 504834; further: potency means the concentration at half of the fitted maximal effect; on the % scale 0 is the no-effect control and ±100 the full control effect
#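 Cell-based qHTS: luciferase-tagged P. falciparum in erythrocytes (2% hematocrit, 0.05% parasitemia final) incubated with compounds for 96 hours, 37 C, 5% CO2; luciferase detection reagent then added and luminescence measured.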
# HCMV antiviral: human cytomegalovirus inhibition; actives 4.5% (n = 410,000); activity change, negative = inhibition, % at 57.5 µM; HFF cells, HCMV-luciferase reporter, 72 h; stronger effect = lower value; in the data active means activity change below about -60%; inconclusive means no clear call, values can overlap the other calls; inactive means above about -39%; further: on the % scale 0 is the no-effect control and ±100 the full control effect
#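 After 16 h attachment at 37C, HFF cells received test compound and HCMV-luciferase (1 PFU/cell); reporter luminescence read 72 h later, data normalized against buffer-only and known inhibitor Salinomycin.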
# Shiga inhibitor: blocks Shiga toxin action in Vero cells. Vero cells, Shiga toxin protein synthesis inhibition reporter. actives 9.2% (n = 290,000). inhibition, % at 38.7 µM; in the data active means inhibition mostly above about 28%, no sharp cut-off; inactive means mostly below about 43%; further: 0% is about no effect
# CHX counter: counter-screen for Shiga toxin inhibitors: cycloheximide protein synthesis inhibition. cell reporter, cycloheximide protein synthesis inhibition counterscreen. max response, %. actives 12% (n = 300,000); in the data active means max response mostly above about 13%, no sharp cut-off; inactive means mostly below about 14%; further: read at 38.3 µM for the half of the compounds with a filed dose; 0% is about no effect
# Pf growth 48h: inhibits P. falciparum growth in the first generation, 48 h | P. falciparum luciferase growth in erythrocytes, 48 h | Potency, µM (top dose mostly 28.7 µM), for inactives: at the top dose activity change, negative = inhibition, actives largely listed as inhibitors | actives 5.9% (n = 310,000) | AID 504832; further: potency means the concentration at half of the fitted maximal effect; on the % scale 0 is the no-effect control and ±100 the full control effect
#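 Parasite viability was followed by luminescence of a genomically integrated firefly luciferase. Cultures held 0.1% parasitemia at 2% hematocrit (final), incubated under 5% CO2 at 37 C.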
# Starred values were filed as active, the others as inactive; ? = inconclusive; . = no result given. Unless noted, the call rests on the fitted dose curve; in most records, active means well fitted inhibition curve with a large enough effect; inconclusive means small, poorly fitted or top-dose-only effect, or another doubt; inactive means no such curve, though single readings can be large or run the other way.
SMILES,Pf growth 96h,HCMV antiviral,Shiga inhibitor,CHX counter,Pf growth 48h
COc1cccc(NC(=O)CN(C)C(=O)c2cccc(S(=O)(=O)Nc3ccccc3OC)c2)c1,?,23,.,.,13µM*
Fc1ccc(C(OCCN2CCN(CCCc3ccccc3)CC2)c2ccc(F)cc2)cc1,-101%,-99*,.,.,12µM*
O=[N+]([O-])c1cc([N+](=O)[O-])c(Oc2c(F)ccc(F)c2F)cc1NN1CCCCC1,-4%,?,1,2,-11%
CCOc1ccccc1NC(=O)CSc1nnc(Cn2c(=O)sc3ccccc32)n1C,?,12,6,-2,0%
COc1ccc2[nH]cc(CCN=C(NC(=O)c3cccc(Cl)c3)Nc3nc(C)cc(C)n3)c2c1,.,-18,.,.,.
COc1cc(-c2nc3c(c(C)nn3-c3ccccc3)c3cc(OC)c(OC)cc23)ccc1O,?,-35,6,3,2.9µM*
Cc1cccc(C)c1NC(=S)/N=C/N(C)C,22%,-3,26,-2,-1%
C=CCSc1nnc(NC(=O)c2cccc(S(=O)(=O)N(C)c3ccccc3)c2)s1,-21%,3,7,3,20%
O=C(Nc1cccc(Cl)c1)c1cc(-c2ccco2)on1,311%,-36,56*,31*,187%
N#Cc1cc(NC(=O)c2ccc(Cl)cc2)ccc1Sc1ccccc1,.,-83*,.,.,.
COc1ccc(CCN2CC(C(=O)NCCc3cn[nH]c3)CCC2=O)cc1 (stereo not drawn),-22%,10,-8,10,19%
CCc1nnc2n1N(C(C)=O)C(c1ccc(C(C)(C)C)cc1)=C(C(C)=O)S2,.,-98*,.,.,.
COC(=O)c1ccc(NC(=O)NC2CCCCC2)cc1,9%,-13,110*,41*,13%
Cc1cc(Cn2nnc(-c3ccc(Br)cc3)n2)cc(C)c1O,1%,-4,.,.,?
Fc1ccc(CSc2nnc(-c3cnccn3)n2Cc2ccco2)cc1,.,2,24,2,-5%
CCOC(=O)c1noc2ncn(CC(=O)Nc3ccc(C)c(F)c3)c(=O)c12,.,-9,.,.,.
CCc1cccc(N(C(=O)c2csnn2)C(C(=O)NC(C)(C)CC)c2ccccn2)c1 (stereo not drawn),-23%,-16,-10,-1,-24%
O=C(CCC1N=C2c3ccccc3N=C(SCc3ccc(Cl)cc3)N2C1=O)NCc1ccco1 (stereo not drawn),25%,?,44,18,?
Fc1ccc(-c2noc3nc(NCC4CCCO4)ccc23)cc1 (stereo not drawn),.,80,.,.,.
Cc1ccc(C(=O)OCc2nnc(-c3ccc(Br)cc3)o2)cc1,22%,69,19,4,2%
Cc1cccc(NC(=S)NC2CC3CCCC(C2)N3Cc2ccccc2)c1C (stereo not drawn),1%,?,-9,-3,5.9µM*
O=C(Nc1ccc2oc(-c3ccccc3F)nc2c1)c1ccc2c(c1)OCCO2,5%,?,72*,28*,-6%
Cc1cccc(C(=O)NNC2=CC(=O)CC(C)(C)C2)c1O,41%,21,65*,16*,25%
COc1cc(OC)c(C(=O)O/N=C(\N)c2cccc(C)c2)cc1OC,-8%,57,82*,50*,?
CC(=O)c1ccc(NC(=O)Cn2ncc3c4ccccc4n(Cc4ccccc4)c3c2=O)cc1,.,-10,.,.,.
SMILES,Pf growth 96h,HCMV antiviral,Shiga inhibitor,CHX counter,Pf growth 48h
COc1ccccc1C(C(=O)NC1CCCCC1)N(C(=O)c1csnn1)C1CC1 (stereo not drawn),-2%,-27,-13,0,-23%
CCCCCCN1C[C@@H](O)[C@H](n2cc(C3CC3)nn2)C[C@@H]1c1ccccc1,.,2,.,.,.
COc1ccc(-c2cc3ccccc3oc2=O)cc1,.,77,.,.,.
CCOC(=O)C1=C(c2ccccc2)Nc2nc(C)nn2C1c1cccc(OC)c1OC (stereo not drawn),9.3µM*,-9,-12,-2,12µM*
Cc1ccc(C(=O)N/C(=C\c2ccc(-c3cccc([N+](=O)[O-])c3)o2)C(=O)NCCCN2CCOCC2)cc1,?,-62*,-13,-2,?
Cc1cc(C)nc(NNC2=CC(=[N+]3CCCC3)CCC2)n1,-8%,-4,-6,-5,-1%
C=CCNc1nc2c(c(=O)n(C)c(=O)n2C)n1CCCCCC,10%,-96*,-4,-1,?
Cc1nc(NC(=O)CCc2ccccc2)ccc1Br,.,33,137*,32*,88%
CCOC(=O)[C@H]1[C@H]2COc3ccc(OC)cc3[C@@H]2N2C(=O)c3cc(OC)c(OC)cc3NC(=O)[C@@]12C,?,17,.,.,12µM*
CN(C)CCCNC(=S)NCC(c1ccc(Cl)cc1Cl)c1c[nH]c2ccccc12 (stereo not drawn),2.1µM*,?,-13,-3,?
O=C(NNC1=C(C(=O)C(F)(F)F)CCC1)c1ccccc1Cl,-20%,?,22,9,.
CCC(=O)Nc1ccc(N2CCC(C)CC2)cc1,10µM*,28,15*,33*,-17%
COc1ccc(CCNC(=O)[C@@H](NC(=O)N2CC(=O)Nc3ccccc32)C(C)C)cc1OC,12µM*,-2,13,1,-20%
O=Cc1cnc(N2CCN(Cc3ccccc3)CC2)s1,-2%,-64*,18,4,17%
c1ccc(CNc2ccc(N3CCOCC3)cc2)cc1,.,19,.,.,.
Cc1cc(C)n2nc(C(=O)N/N=C/C=C/c3ccccc3)nc2n1,9%,27,-3,8,-13%
Cc1ccc(C)c(N2CCN(C(=O)c3ccc4c(c3)N(Cc3ccc(F)cc3)C(=O)c3ccccc3S4=O)CC2)c1 (stereo not drawn),.,17,.,.,.
CC(C)c1ccc(Nc2ncnc3onc(-c4ccc(F)cc4)c23)cc1,.,-24,.,.,.
CC1(C)CC(=O)C(N=Nc2ccc(-c3ccccc3)cc2)=C(O)C1,-3%,?,-7,6,-16%
COc1cccc(NC(=O)N(C)C[C@@H]2OCc3cnnn3CCCC(=O)N([C@@H](C)CO)C[C@H]2C)c1,.,6,.,.,.
COc1cc(C(=O)O/N=C(\N)Cc2ccc([N+](=O)[O-])cc2)cc(OC)c1OC,?,?,3,-1,?
COCCn1c(C)cc(C(=O)COC(=O)c2n[nH]c3ccccc23)c1C,18%,4,31,11*,8%
O=C(Nc1ccc(Br)cc1F)c1ccc2nsnc2c1,26%,9,62*,33*,134%
CCOC(=O)c1ccc(-c2ccc(/C=N/NC(=O)CN(c3ccccc3Br)S(C)(=O)=O)o2)cc1,26%,10,56*,36*,-63%
